Drawing on PubChem BioAssay AID504710 (Sanford-Burnham Center for Chemical Genomics, 2011), this text covers inhibition for 17 compounds.

A number with no mark means an inactive call. Active and inactive are the calls of the source.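 Rule for the calls: active = inhibition reaching about 16% in any single replicate (limit read from the data); inactive = the rest.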

In the assay the target is Hexokinase HKDC1 (Homo sapiens) (UniProt Q2TB90). As to the kind of experiment: compounds lowering human HKDC1 activity – biochemical, single concentration, confirmation (AID 504710). Conditions: recombinant HKDC1, G6PDH/diaphorase/resazurin fluorescence; at 20 µM; active compounds read high. A general note: Resazurin is reduced to fluorescent resorufin, in cell work by metabolically active cells.
Sequence of Hexokinase HKDC1 (Homo sapiens) (Q2TB90 whole entry, looked up): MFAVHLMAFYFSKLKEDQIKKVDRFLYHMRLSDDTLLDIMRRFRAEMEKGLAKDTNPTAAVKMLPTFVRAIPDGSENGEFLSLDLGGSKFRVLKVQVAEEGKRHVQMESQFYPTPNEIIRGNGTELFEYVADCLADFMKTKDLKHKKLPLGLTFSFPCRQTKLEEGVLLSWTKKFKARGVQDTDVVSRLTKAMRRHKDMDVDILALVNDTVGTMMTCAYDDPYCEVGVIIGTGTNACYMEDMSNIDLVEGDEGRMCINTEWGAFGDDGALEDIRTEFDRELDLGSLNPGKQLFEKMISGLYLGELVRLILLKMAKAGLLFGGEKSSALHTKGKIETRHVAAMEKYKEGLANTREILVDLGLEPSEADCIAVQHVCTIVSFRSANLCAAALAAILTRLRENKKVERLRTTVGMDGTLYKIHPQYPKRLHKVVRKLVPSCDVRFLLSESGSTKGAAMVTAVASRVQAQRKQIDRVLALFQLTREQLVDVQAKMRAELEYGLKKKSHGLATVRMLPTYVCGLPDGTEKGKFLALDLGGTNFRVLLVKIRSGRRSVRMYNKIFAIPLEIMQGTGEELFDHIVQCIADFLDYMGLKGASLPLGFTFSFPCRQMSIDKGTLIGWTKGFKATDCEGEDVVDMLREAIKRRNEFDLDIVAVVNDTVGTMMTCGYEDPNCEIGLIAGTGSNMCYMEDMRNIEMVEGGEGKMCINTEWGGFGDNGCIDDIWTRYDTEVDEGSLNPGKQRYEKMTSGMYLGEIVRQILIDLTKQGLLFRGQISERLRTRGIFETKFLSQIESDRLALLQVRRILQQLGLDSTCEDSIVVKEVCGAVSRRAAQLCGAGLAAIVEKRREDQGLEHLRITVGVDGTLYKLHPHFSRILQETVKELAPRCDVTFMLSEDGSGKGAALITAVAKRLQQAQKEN
As usually defined, the inhibition is the change of the read-out against control, counted positive when it falls. For `O=c1[nH]c2ccccc2n2c(-c3ccccc3)nnc12`, the inhibition is 58.5% (active).
For `CCCCNC(=O)c1sc(=S)n2c1[nH]c(=O)c1ccc(C(=O)NCCc3ccc(OC)c(OC)c3)cc12` the value was 49.8% (active); for `CCN=C1NN=C(c2ccc(C)cc2)CS1`, -52%.
For `O=C1C=C(N2CCOCC2)c2ccccc2C1=O` the value was 79.4% (active); for `Cc1ccc(SC2=C(N(C)C)C(=O)c3ccccc3C2=O)cc1`, 59.9% (active).
For `O=[N+]([O-])c1ccc(Sc2nc3ccccc3o2)c([N+](=O)[O-])c1` the value was 30.4% (active).
`CCCc1nc2oc3c(OC)ncnc3c2c2c1COC(C)(C)C2`: the inhibition is 42.4% (active).
For `Cc1cc(C)n2nc(SCc3nnc(SCc4ccccc4C)s3)nc2n1` the value was 69.2% (active); for `O=C(COC(=O)c1n[nH]c2ccccc12)c1cccc(Br)c1`, -30.5%.
Regarding `Cc1nc2c3cc(F)ccc3n(Cc3ccccc3)c2s1`, the inhibition was -61.3%.
For `Cc1cc(C2=NNC(=Nc3ccc(S(=O)(=O)N4CCOCC4)cc3)SC2)c(C)n1CC1CCCO1` (configuration not stated) the value was -55.8%.
For `O=C(O)c1ccc2ncsc2c1` the value was 48.1% (active).
Regarding `Cn1c(-c2ccccc2)c(C(=O)CC#N)c2ccccc21`, the inhibition is -42%.
As for `COc1ccc(NC(=O)CSc2ccc(-c3cccnc3)nn2)c(OC)c1`, the figure is 38.8% (active).
For `CCOC(=O)C1=C(c2ccc(OC)cc2)C(=O)c2ccccc2C1=O` the value was 75% (active); for `Cc1cc(C)n2cc(CSc3nnc(-c4ccccc4)c(-c4ccccc4)n3)nc2n1`, 38.5% (active).
As for `CCOC(=O)Cn1c2ccc(F)cc2c2nc(C)sc21`, the figure is -36.6%.
